{"source": "the supplement of paper PMC6555819", "data": [{"test_system": "THRa homodimer (NR concentration 90 nM)", "experiment": "PBM binding z-score (relative to random genomic background probes); higher = stronger binding; sequences stand for … in GC…GCGATTGACAGCGTAGAATGAAGG", "outline": "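Each nuclear receptor dimer, without ligand, was incubated for 1 h on custom Agilent 4×180K protein-binding microarrays. Binding was detected with antibodies against each partner (one per run), and scanned fluorescence was regression-normalized. The binding z-scores are referenced to random human genomic background probes.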", "values": [{"sequence": "TAGCCTCGGTCATGCGGGCCAGTATAGTGTCGGC", "PBM binding z-score": -0.62}, {"sequence": "ATATGTAGGTTAGCTGGGGTTATTCAGACTAGGC", "PBM binding z-score": 1.11}, {"sequence": "CATACAGGGTCAGCTATGCCAGAGTAGGGACGGC", "PBM binding z-score": 0.818}, {"sequence": "TCATATAGGTAAATGCTAGGTGAAAATCCGATCT", "PBM binding z-score": 0.427}, {"sequence": "ATCTCTGGGTAAAGATAGTTCAGTGAATGCAAAT", "PBM binding z-score": -0.18}, {"sequence": "CGATCTAGGTCAGAACAGGACAGTGAAGGATGAT", "PBM binding z-score": 0.505}, {"sequence": "AGAATAAGGTTACCAAAGATCAGGGAAACGCTTG", "PBM binding z-score": 0.914}, {"sequence": "TGAATGAGGTTATAAGATCCGGGAACGTTGCAAA", "PBM binding z-score": 0.151}, {"sequence": "ATCTCTAGGAAACCAAGTTCAGTGAATGCCGAAC", "PBM binding z-score": 0.191}, {"sequence": "TCTTATAGATCAAGCAGGTTAAGAAAGCCTGAGT", "PBM binding z-score": -0.379}, {"sequence": "TCTAGCAGGCCAGAGGGTCTCTCAAGAGGTACGG", "PBM binding z-score": -0.98}, {"sequence": "GCTGCAAGGTCAGGTTGGTCAGCTAACGGGTACG", "PBM binding z-score": 1.48}, {"sequence": "CAGCTTAGGTCAGGGCCAGTATAGGAGGAACGTT", "PBM binding z-score": 1.78}, {"sequence": "GCATGTAGATCAAGGTTAAGAAAGACTAAGCTAA", "PBM binding z-score": -0.345}, {"sequence": "ATCTCTAGGTAACCAAGTGCAGTGAATGCCGAAC", "PBM binding z-score": 0.223}, {"sequence": "CCTACTGGTCCAAAAAGGTCATTGATGCCGATAA", "PBM binding z-score": 1.18}, {"sequence": "CCTATTAGTCGACCATAAGGGCAACCGAAGCTCG", "PBM binding z-score": 0.896}, {"sequence": "CCGACTGGGGCATAAGGTTATCATAAGCCAGCCC", "PBM binding z-score": 0.629}]}]}
